Results as given in ChEMBL document CHEMBL3988442, “University of Dundee, Small-Polar-MMV Screening Library” (2021).
For some assays here: Results with a measured potency or affinity are listed apart.

What was measured:
Parameters in all cases: scale not given: direction of the effect not stated beside the values
[1] = molecular target: Protein translocase subunit SecA (Escherichia coli (strain K12)) (UniProt P10408); test: Assay to Identify E. coli SecA ATPase Inhibitors; type: functional; conditions: 30 µM
Sequence of Protein translocase subunit SecA (Escherichia coli (strain K12)) (P10408 whole entry): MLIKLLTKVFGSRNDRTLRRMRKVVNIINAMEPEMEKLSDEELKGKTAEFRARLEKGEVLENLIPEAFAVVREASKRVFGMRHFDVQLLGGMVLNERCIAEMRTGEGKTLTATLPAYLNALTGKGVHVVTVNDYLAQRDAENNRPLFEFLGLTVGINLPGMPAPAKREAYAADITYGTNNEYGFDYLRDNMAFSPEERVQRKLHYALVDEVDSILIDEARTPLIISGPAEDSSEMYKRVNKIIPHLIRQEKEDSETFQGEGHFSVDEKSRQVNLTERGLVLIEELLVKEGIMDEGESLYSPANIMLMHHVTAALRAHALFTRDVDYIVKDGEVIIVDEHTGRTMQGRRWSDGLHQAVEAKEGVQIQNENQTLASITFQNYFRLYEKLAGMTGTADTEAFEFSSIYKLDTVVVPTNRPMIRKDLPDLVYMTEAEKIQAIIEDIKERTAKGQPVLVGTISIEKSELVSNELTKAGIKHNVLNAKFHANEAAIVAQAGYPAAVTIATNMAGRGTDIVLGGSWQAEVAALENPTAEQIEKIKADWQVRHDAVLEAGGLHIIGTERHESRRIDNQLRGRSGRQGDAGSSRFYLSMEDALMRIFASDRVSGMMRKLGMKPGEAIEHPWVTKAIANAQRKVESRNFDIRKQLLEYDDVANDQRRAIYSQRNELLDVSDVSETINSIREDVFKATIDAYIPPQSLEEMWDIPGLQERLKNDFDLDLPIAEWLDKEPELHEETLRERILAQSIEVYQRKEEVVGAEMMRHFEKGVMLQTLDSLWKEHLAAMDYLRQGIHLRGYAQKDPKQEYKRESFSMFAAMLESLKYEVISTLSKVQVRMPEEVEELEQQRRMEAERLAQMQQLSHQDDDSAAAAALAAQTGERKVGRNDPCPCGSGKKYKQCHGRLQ

[2] = molecular target: T1, Ubiquitin-activating enzyme e1, putative (Leishmania donovani (strain BPK282A1)) (UniProt E9BSI1); test: Leishmania donovani Ubiquitin Activating Enzyme (LdE1); type: functional; conditions: 30 µM
T1 sequence (whole entry): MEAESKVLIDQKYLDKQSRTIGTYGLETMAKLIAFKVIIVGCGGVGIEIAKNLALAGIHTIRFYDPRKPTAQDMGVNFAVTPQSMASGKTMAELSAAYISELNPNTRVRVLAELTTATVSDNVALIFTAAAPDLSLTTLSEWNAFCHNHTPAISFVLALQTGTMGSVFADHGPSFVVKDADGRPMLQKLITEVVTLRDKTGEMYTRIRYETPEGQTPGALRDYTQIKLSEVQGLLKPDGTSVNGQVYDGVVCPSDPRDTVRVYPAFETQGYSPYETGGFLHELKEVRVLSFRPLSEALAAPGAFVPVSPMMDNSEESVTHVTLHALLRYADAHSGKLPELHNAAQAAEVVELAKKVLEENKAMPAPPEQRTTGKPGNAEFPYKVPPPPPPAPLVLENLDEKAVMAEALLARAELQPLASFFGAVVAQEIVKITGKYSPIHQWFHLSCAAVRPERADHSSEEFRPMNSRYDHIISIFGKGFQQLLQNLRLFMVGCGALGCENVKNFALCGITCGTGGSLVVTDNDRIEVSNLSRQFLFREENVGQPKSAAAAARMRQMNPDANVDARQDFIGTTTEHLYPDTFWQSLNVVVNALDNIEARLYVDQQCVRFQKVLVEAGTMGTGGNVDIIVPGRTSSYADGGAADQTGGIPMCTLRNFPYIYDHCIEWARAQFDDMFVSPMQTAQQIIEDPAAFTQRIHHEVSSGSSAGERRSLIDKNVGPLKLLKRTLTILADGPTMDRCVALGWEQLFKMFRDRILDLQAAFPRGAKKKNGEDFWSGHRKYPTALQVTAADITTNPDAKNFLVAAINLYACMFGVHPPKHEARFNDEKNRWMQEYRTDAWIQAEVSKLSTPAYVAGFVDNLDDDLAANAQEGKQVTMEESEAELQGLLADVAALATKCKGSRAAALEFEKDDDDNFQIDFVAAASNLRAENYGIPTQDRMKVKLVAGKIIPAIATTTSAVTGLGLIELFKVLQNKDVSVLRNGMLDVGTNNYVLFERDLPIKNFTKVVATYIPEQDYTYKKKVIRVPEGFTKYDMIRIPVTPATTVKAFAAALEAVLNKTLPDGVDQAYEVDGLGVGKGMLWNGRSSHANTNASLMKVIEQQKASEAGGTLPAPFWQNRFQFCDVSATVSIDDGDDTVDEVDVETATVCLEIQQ

[3] = molecular target: AMP-activated protein kinase, AMPK (Homo sapiens) (UniProt P54646+O43741+P54619+Q9UGJ0+Q9Y478+Q13131+Q9UGI9); test: AMP-dependent Kinase enzyme assay. An in vitro enzyme assay that detects ADP turnover that is directly proportional to AMPK activity. This uses naive AMPK that is activated during the assay with MK-8722; type: functional; conditions: 30 µM
[4] = molecular target: Sialic acid-binding Ig-like lectin 9 (Homo sapiens) (UniProt Q9Y336); test: Hs-Siglec9 ALPHAscreen SOP 20170721; conditions: 10 µM
Sequence of Sialic acid-binding Ig-like lectin 9 (Homo sapiens) (Q9Y336 whole entry): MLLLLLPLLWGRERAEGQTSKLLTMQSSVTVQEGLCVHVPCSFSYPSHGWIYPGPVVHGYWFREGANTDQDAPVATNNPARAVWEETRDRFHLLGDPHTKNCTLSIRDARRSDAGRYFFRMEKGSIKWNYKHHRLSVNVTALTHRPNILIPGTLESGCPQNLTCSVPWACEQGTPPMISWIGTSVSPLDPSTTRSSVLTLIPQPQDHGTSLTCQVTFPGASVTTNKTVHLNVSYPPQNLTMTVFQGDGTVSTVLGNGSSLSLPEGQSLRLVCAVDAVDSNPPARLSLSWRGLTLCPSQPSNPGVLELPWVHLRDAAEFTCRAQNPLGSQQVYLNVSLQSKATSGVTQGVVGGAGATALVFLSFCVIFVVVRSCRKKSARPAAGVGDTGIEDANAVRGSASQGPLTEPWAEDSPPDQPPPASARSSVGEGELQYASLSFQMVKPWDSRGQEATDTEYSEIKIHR

Trypanosoma cruzi = test: Trypanosoma cruzi phosphomannomutase and mannose-1-phosphate guanylyltransferase assay; type: functional; conditions: 10 µM
[5] = molecular target: T2, Arginase-2, mitochondrial (Homo sapiens) (UniProt P78540); test: in vitro enzyme assay to detect the production of urea directly proportional to the activity of Arginase II; type: functional; conditions: 33.3 µM; note: in the data most compounds retested in dose-response had high values
T2 sequence (whole entry): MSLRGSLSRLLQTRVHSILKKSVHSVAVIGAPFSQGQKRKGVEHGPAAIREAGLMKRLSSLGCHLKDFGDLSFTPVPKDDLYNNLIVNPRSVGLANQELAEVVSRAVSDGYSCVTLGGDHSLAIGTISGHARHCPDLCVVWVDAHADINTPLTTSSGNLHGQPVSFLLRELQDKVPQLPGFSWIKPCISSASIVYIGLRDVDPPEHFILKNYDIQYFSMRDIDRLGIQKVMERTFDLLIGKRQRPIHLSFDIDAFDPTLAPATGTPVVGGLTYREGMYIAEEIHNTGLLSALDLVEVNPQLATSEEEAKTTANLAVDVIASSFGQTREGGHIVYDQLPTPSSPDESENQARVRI

[6] = molecular target: T3, Proteasome subunit beta (Trypanosoma cruzi) (UniProt O96673); test: Trypanosoma cruzi proteasome chymotrypsin-like activity (TcProtChymo) assay.; note: in the data most compounds retested in dose-response had high values; type: functional; conditions: 9.37 µM
T3 sequence (whole entry): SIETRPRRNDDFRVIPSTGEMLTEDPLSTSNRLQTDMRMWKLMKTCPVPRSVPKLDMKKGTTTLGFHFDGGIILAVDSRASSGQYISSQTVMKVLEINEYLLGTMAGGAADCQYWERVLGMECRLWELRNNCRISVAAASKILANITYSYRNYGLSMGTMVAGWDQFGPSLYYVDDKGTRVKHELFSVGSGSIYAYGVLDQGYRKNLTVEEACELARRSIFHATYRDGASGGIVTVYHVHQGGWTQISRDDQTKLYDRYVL

Homo sapiens = organism: Homo sapiens; test: To identify inhibition of the IFN signalling (Jak-Stat) pathway via expression of an eGFP reporter gene under the control of an IFN-stimulated response element (ISRE) containing MxA promoter.; type: functional; conditions: 30 µM
[7] = molecular target: T4, Tyrosyl-tRNA synthetase, putative (Trypanosoma cruzi (strain CL Brener)) (UniProt Q4DSP6); test: Trypanosoma cruzi tyrosyl tRNA synthetase (TcYRS) _High Tyrosine SOP; type: functional; conditions: 30 µM; note: in the data most compounds retested in dose-response had high values
T4 sequence (whole entry): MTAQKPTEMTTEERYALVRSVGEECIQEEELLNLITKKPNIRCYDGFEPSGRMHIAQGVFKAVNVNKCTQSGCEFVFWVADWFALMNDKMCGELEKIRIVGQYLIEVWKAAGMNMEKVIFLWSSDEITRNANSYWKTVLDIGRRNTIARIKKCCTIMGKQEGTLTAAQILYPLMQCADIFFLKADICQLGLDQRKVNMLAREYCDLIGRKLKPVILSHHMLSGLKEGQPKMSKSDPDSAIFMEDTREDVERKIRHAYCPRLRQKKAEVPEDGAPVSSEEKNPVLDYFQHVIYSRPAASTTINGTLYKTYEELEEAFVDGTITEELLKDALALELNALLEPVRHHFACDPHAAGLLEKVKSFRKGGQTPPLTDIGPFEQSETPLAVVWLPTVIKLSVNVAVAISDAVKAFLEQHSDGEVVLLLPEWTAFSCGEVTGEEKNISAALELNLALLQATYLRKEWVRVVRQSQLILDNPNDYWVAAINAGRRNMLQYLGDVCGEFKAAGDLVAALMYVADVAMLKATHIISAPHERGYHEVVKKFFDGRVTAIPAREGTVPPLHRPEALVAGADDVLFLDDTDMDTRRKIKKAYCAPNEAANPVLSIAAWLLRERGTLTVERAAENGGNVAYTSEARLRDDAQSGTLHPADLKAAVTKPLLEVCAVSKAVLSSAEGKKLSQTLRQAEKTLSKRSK

[8] = molecular target: T4, Tyrosyl-tRNA synthetase, putative (Trypanosoma cruzi (strain CL Brener)); test: Trypanosoma cruzi tyrosyl tRNA synthetase (TcYRS) SOP; type: functional; conditions: 30 µM
[9] = molecular target: Chromo domain-containing protein 1 (Saccharomyces cerevisiae (strain ATCC 204508 / S288c) (Baker's yeast)) (UniProt P32657); test: ScCHD-1 Enzyme Inhibition Assay; type: functional; conditions: 30 µM; note: in the data most compounds retested in dose-response had high values
Sequence of Chromo domain-containing protein 1 (Saccharomyces cerevisiae (strain ATCC 204508 / S288c) (Baker's yeast)) (P32657 whole entry, the tested form may be a part): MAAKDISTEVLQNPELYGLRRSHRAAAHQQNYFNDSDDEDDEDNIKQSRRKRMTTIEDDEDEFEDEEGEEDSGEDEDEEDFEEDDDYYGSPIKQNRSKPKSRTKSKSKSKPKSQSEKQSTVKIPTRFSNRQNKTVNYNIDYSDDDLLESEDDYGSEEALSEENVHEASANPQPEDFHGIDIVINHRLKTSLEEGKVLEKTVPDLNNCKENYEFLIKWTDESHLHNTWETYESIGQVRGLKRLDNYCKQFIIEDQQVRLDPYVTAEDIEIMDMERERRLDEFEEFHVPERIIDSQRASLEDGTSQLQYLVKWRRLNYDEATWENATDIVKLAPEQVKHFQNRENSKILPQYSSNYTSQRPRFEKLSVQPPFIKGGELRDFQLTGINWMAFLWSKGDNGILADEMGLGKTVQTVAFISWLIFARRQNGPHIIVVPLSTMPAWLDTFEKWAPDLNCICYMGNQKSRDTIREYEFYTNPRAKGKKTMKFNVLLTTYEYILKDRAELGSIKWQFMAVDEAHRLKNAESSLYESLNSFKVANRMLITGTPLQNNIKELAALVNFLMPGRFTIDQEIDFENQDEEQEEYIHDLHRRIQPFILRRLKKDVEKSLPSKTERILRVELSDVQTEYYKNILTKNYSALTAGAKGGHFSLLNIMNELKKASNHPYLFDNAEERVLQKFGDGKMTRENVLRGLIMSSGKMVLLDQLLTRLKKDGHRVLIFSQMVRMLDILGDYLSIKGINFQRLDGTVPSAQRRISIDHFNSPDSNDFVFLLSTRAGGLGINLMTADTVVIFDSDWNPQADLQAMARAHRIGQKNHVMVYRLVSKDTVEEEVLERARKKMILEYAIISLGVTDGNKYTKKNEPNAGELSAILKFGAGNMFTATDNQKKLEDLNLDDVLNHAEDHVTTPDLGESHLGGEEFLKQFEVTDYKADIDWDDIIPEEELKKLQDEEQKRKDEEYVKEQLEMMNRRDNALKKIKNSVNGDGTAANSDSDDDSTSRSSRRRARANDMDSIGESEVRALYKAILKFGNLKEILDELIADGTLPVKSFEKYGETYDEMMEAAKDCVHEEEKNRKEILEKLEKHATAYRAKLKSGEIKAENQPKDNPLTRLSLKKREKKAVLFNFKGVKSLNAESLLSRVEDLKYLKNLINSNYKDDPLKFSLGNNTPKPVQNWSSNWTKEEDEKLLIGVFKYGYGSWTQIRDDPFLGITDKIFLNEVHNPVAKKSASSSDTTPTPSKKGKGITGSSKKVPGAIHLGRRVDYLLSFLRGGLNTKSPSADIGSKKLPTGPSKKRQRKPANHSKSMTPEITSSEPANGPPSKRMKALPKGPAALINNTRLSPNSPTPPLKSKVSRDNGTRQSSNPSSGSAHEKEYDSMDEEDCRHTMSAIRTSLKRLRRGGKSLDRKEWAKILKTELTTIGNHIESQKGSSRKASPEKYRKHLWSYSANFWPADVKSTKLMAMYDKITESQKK

SMILES	Percent Effect [1] [%]	Percent Effect [2] [%]	Percent Effect [3] [%]	Percent Effect [4] [%]	Percent Effect (Trypanosoma cruzi) [%]	Percent Effect [5] [%]	Percent Effect [6] [%]	Percent Effect (Homo sapiens) [%]	Percent Effect [7] [%]	Percent Effect [8] [%]	Percent Effect [9] [%]
O=C(c1cscn1)N1CCC2(CCN(Cc3cccs3)CC2)C1	-5.71	8.11	6.09	-2.27	0.489	2.23	19	9.36	1.08	15.4	0.482
Cn1cc(N2CCC3(CCN(Cc4nccs4)C3)C2=O)cn1 (stereo not given)	-2.64	2.7	4.13	-6.07	-4.2	0.319	16.4	-1.48	4.32	10.3	-0.716
CCc1nc(NCCCOC)c2c(n1)c(C)nn2C	0.06	17.3	0.763	2.98	1.18	-0.176	20.1	29.9	5.29	17.9	-11.5
CCS(=O)(=O)N1CCC(c2cc3n(n2)[C@@H](C(F)(F)F)C[C@@H](C)N3)CC1	-3.21	9.46	-29.7	-2.76	-4.15	2.09	4.37	11.3	-1.07	6.49	-7.22
Cc1nc(C)n(CC2CCCN(Cc3nnc(-c4ccco4)o3)C2)n1 (stereo not given)	-3.02	0	11.3	-2.45	3.02	3.55	3.74	4.98	5.32	5.2	-1.67
Cn1cnc(S(=O)(=O)N2CCN(Cc3ccco3)CC2)c1Cl	-3.16	4.17	-1.11	4.71	0.291	0	4.74	8.03	-17.9	5.13	-0.35
CCN1CCN(S(=O)(=O)c2ncn(C)c2Cl)CC1	-6.34	6.94	-0.0263	3.04	-3.79	1.77	21.4	6.76	1.05	10.3	-1.92
Cc1ccc(C(=O)NS(=O)(=O)c2ccccc2C)c(=O)[nH]1	-3.76	8.11	-4.75	9.94	-5.85	-6.84	4.85	15.8	7.92	6.1	1.56
CC(C)NC(=O)N1CCc2ncc(CN3CCOCC3)n2CC1	1.23	0	6.6	1.59	-4.2	0.319	14	4.62	3.24	7.69	1.69
CC1CN(CC(=O)Nc2nncs2)CCN1c1nccs1 (stereo not given)	1.26	8.11	-4.77	-8.19	-5.29	0.924	16.5	25.9	4.95	18.3	-4.83
